# Results filed as inconclusive are left out. The source made the active and inactive calls. The calls were made as follows, unless noted: active = hit-call score of the fitted dose curve at least 0.9, where 1 is the maximum; inactive = score below 0.9.
# How the values were obtained:
# [1] = BSK_SAg_PBMCCytotoxicity: PBMC Cytotoxicity Assessment in the BioMAP Diversity Plus: SAg Assay (AID 2283093); details: primary human HUVEC with PBMC;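 also: PBMC viability measured as Alamar Blue reduction fluorescence at 546/580 nm; fitted both ways against DMSO so a hit may be loss or gain of signal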;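 as to AC50: PBMC superantigen activated with SEB plus TSST-1 one hour after compound addition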
# How it was run: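 Alamar Blue reduction (6 h, ex/em 546/580 nm) read after 90 h culture of PBMC pre-dosed 1 h then stimulated with SEB plus TSST-1, 20 ng/mL each. Gain or loss of signal fitted relative to DMSO.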
# [2] = read-out: Interleukin-8 (IL8), CXCL8 (gene 3576); test: BSK_SAg_IL8: BioMAP Diversity Plus: SAg Assay for Interleukin-8 (IL8) Biomarker Activity (AID 2283094); details: primary human HUVEC with PBMC; actives raise or lower the signal
# How it was run: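 HUVEC/PBMC co-culture, 24 h post-dose; IL-8 by ELISA. Gain or loss of signal fitted bidirectionally vs DMSO baseline.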
# [3] = BSK_SAg_Proliferation: Cell Proliferation Assessment in the BioMAP Diversity Plus: SAg Assay (AID 2283095); details: primary human HUVEC with PBMC;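 also: relative cell number as total protein by SRB absorbance in sub-confluent culture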
# How it was run: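 HUVEC/PBMC co-culture, 96-well. TCA-fixed (10%), 0.1% SRB stain, A560 at 96 h. Protein content used as viability readout; bidirectional fitting vs DMSO control.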
# [4] = BSK_SAg_SRB: Viability Assessment in the BioMAP Diversity Plus: SAg Assay (AID 2283096); details: primary human HUVEC with PBMC;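 also: cells read one day after compound addition; hits may be either gain or loss of signal compared with DMSO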
# How it was run: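 SRB absorbance at 560 nm served as the viability read-out. Cells (HUVEC plus peripheral blood mononuclear cells) were TCA-fixed and stained 24 h post-dosing; activity fitted in both directions against DMSO controls.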
# [5] = biological target: human CYP1A2, CYP1A2 (gene 1544) (UniProt P05177); test: NVS_ADME_hCYP1A2: NovaScreen (NVS) CYP450-related Enzyme Activity (ADME) Assay for human CYP1A2 (AID 2283102; active = hit-call score of the fitted dose curve at least 0.9, where 1 is the maximum;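 also: fluorescence from turnover of a fluorogenic substrate by recombinant insect-cell CYP1A2; potency for inhibition since loss of fluorescence marks reduced CYP1A2 activity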)
# Chain of human CYP1A2, CYP1A2 (gene 1544) (P05177 whole entry, looked up): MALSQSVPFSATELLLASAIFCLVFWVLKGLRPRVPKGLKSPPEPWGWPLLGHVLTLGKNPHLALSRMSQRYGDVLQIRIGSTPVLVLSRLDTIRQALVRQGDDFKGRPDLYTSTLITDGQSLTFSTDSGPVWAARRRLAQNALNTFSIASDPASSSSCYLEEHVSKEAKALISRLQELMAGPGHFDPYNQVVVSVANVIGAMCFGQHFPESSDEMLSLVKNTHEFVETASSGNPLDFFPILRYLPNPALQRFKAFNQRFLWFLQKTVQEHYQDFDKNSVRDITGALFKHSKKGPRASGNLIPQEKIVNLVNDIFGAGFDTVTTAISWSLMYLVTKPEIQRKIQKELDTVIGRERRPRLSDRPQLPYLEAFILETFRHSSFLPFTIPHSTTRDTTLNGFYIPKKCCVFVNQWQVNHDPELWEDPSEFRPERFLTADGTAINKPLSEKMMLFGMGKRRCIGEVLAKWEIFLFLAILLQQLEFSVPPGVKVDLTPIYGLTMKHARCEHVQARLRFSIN
# How it was run: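 rec. hCYP1A2 (insect cells), cell-free; fluorogenic substrate; 0.5 h; FI read. Baseline = acetonitrile; signal loss = inhibition. 10 uM duplicate primary → conc. series for actives.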
# [6] = biological target: human CYP2A6, CYP2A6 (gene 1548) (UniProt P11509); test: NVS_ADME_hCYP2A6: NovaScreen (NVS) CYP450-related Enzyme Activity (ADME) Assay for human CYP2A6 (AID 2283099; active = hit-call score of the fitted dose curve at least 0.9, where 1 is the maximum)
# Chain of human CYP2A6, CYP2A6 (gene 1548) (P11509 whole entry, looked up): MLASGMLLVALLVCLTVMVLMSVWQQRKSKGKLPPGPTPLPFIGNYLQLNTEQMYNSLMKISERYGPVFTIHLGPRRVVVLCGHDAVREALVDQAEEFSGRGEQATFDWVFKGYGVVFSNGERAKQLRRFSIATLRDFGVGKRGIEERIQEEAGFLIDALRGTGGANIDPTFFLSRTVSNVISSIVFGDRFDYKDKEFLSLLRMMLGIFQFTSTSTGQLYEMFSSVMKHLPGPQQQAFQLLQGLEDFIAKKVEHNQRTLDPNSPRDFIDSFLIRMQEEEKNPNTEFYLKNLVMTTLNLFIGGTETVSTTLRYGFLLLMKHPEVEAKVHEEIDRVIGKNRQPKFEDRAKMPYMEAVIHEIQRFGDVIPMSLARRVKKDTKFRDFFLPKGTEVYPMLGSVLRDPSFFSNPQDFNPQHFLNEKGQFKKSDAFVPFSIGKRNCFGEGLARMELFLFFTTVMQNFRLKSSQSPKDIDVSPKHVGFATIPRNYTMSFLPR
# How it was run: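 Fluorescent substrate turnover by recombinant CYP2A6 (insect cell source), 0.5 h read. Screen: 10 uM, duplicate; threshold hits (e.g. 30% inhibition) → singleton concentration-response, top 20 uM. Positive and negative controls on every plate.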
# [7] = biological target: human CYP1A1, CYP1A1 (gene 1543) (UniProt P04798); test: NVS_ADME_hCYP1A1: NovaScreen (NVS) CYP450-related Enzyme Activity (ADME) Assay for human CYP1A1 (AID 2283100; active = hit-call score of the fitted dose curve at least 0.9, where 1 is the maximum)
# Chain of human CYP1A1, CYP1A1 (gene 1543) (P04798 whole entry, looked up): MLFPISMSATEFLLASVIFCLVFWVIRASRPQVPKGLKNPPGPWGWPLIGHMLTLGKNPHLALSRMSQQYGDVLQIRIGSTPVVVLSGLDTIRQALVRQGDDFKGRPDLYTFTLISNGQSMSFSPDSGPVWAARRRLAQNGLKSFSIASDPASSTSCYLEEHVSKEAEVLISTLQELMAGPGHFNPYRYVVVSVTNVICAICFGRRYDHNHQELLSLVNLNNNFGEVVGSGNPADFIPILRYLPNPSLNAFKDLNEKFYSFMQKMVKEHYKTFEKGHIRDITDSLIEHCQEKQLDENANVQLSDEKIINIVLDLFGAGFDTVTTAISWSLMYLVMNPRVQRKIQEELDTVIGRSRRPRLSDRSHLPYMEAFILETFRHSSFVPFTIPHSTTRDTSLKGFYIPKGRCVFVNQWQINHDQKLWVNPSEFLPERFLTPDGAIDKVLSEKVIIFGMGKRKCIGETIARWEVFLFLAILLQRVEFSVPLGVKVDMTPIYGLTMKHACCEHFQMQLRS
# How it was run: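 Recombinant hCYP1A1 + fluorogenic substrate, cell-free; 1 h; fluorescence read. Single-point 10 uM (duplicate) → concentration series, max 20 uM. Acetonitrile negative control.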
# [8] = biological target: human CYP2B6, CYP2B6 (gene 1555) (UniProt P20813); test: NVS_ADME_hCYP2B6: NovaScreen (NVS) CYP450-related Enzyme Activity (ADME) Assay for human CYP2B6 (AID 2283101; active = hit-call score of the fitted dose curve at least 0.9, where 1 is the maximum)
# Chain of human CYP2B6, CYP2B6 (gene 1555) (P20813 whole entry, looked up): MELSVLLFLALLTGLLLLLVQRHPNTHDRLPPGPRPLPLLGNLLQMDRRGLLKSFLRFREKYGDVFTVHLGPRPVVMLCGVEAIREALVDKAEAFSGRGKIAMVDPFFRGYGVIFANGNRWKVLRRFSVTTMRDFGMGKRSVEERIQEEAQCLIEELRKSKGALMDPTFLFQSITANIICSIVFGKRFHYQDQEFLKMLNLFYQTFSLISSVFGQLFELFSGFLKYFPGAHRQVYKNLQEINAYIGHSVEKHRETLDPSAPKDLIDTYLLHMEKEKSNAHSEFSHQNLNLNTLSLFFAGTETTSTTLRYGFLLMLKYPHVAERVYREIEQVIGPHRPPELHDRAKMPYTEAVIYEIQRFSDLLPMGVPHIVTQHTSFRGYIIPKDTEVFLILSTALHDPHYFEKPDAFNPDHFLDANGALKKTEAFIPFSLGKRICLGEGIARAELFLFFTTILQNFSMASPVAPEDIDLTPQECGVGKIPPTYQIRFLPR
# How it was run: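 Cell-free recombinant enzyme assay with a fluorogenic substrate; fluorescence intensity read 1 hour after dosing. Loss of signal relative to acetonitrile negative control indicates inhibition. Primary screen run in duplicate at 10 uM, actives then tested in concentration series.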
# [9] = biological target: human CYP2D6, CYP2D6 (gene 1565) (UniProt P10635); test: NVS_ADME_hCYP2D6: NovaScreen (NVS) CYP450-related Enzyme Activity (ADME) Assay for human CYP2D6 (AID 2283107; active = hit-call score of the fitted dose curve at least 0.9, where 1 is the maximum)
# Chain of human CYP2D6, CYP2D6 (gene 1565) (P10635 whole entry, looked up): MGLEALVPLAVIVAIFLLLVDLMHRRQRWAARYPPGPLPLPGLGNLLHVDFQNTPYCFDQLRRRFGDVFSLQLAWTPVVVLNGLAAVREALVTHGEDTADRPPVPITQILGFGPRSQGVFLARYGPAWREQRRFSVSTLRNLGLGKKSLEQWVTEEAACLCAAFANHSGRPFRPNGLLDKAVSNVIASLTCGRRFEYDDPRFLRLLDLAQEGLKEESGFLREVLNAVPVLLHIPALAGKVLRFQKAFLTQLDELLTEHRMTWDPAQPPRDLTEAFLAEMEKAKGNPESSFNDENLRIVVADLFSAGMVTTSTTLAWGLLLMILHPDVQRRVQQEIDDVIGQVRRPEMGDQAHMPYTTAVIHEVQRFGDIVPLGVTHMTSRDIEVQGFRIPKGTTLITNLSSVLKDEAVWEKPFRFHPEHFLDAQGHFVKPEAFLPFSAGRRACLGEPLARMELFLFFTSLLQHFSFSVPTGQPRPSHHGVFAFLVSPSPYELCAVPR
# How it was run: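 Insect-cell recombinant enzyme + fluorogenic substrate, cell-free; 1 h incubation; fluorescence intensity readout. Acetonitrile = neg. ctrl/baseline. Single-point 10 uM, duplicate; follow-up concentration series.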
smiles,measurement,setting,value
Cc1ncc([C@@H](CCCCCCc2ccc3c(n2)NCCC3)CC(=O)O)cn1,outcome,[1],inactive
same,outcome,[2],inactive
same,outcome,[3],inactive
same,outcome,[4],inactive
CC(=O)c1ccccc1,outcome,[1],inactive
same,outcome,[2],inactive
same,outcome,[3],inactive
same,outcome,[4],inactive
CNC(C)=O,outcome,[1],inactive
same,outcome,[2],inactive
same,outcome,[3],inactive
same,outcome,[4],inactive
OCc1c[nH]c2ccccc12,outcome,[1],inactive
same,AC50,[2],0.0481 µM (active)
same,AC50,[3],31.1 µM (active)
same,outcome,[4],inactive
FC(F)=C(F)C(F)(F)C(F)(F)C(F)(F)C(F)(F)C(F)(F)C(F)(F)F,outcome,[1],inactive
same,outcome,[2],inactive
same,outcome,[3],inactive
same,outcome,[4],inactive
CCOC(N)=O,outcome,[1],inactive
same,outcome,[2],inactive
same,outcome,[3],inactive
same,outcome,[4],inactive
CCCCCCCC/C=C\CCCCCCCC(=O)OC[C@@H](O)[C@H]1OC[C@H](O)[C@H]1O,outcome,[1],inactive
same,outcome,[2],inactive
same,outcome,[3],inactive
same,outcome,[4],inactive
NC(N)=O,outcome,[1],inactive
same,outcome,[2],inactive
same,outcome,[3],inactive
same,outcome,[4],inactive
CCCCCCCCCCCCCCCCOS(=O)(=O)O,outcome,[1],inactive
same,outcome,[2],inactive
same,outcome,[3],inactive
same,outcome,[4],inactive
Nc1ccn([C@@H]2O[C@H](CO)[C@@H](O)[C@@H]2O)c(=O)n1,AC50,[1],12 µM (active)
same,outcome,[2],inactive
same,AC50,[3],14.1 µM (active)
same,AC50,[4],20 µM (active)
Cc1nc(-c2ccccn2)ncc1C(=O)Nn1cc(C)c2cc(F)ccc21,outcome,[1],inactive
same,outcome,[2],inactive
same,AC50,[3],20 µM (active)
same,outcome,[4],inactive
CC[C@H](C)C(=O)O[C@H]1C[C@H](O)C=C2C=C[C@H](C)[C@H](CC[C@@H](O)C[C@@H](O)CC(=O)O)[C@H]21,outcome,[1],inactive
same,AC50,[2],11.9 µM (active)
same,outcome,[3],inactive
same,outcome,[4],inactive
COCc1nnc(-c2ccc[n+]([O-])c2)n1-c1c(Cl)c(Cl)cc2[nH]c(=O)c(=O)[nH]c12,outcome,[1],inactive
same,outcome,[2],inactive
same,outcome,[3],inactive
same,outcome,[4],inactive
OC[C@H]1O[C@@H]2O[C@H]3[C@H](O)[C@@H](O)[C@@H](O[C@H]4[C@H](O)[C@@H](O)[C@@H](O[C@H]5[C@H](O)[C@@H](O)[C@@H](O[C@H]6[C@H](O)[C@@H](O)[C@@H](O[C@H]7[C@H](O)[C@@H](O)[C@@H](O[C@H]1[C@H](O)[C@H]2O)O[C@@H]7CO)O[C@@H]6CO)O[C@@H]5CO)O[C@@H]4CO)O[C@@H]3CO,outcome,[1],inactive
same,outcome,[2],inactive
same,outcome,[3],inactive
same,outcome,[4],inactive
C[Si](C)(C)C(F)(F)C(F)(F)C(F)(F)F,outcome,[1],inactive
same,outcome,[2],inactive
same,outcome,[3],inactive
same,outcome,[4],inactive
FC(F)C(F)(F)COCC1CO1 (configuration not stated),outcome,[1],inactive
same,outcome,[2],inactive
same,outcome,[3],inactive
same,outcome,[4],inactive
CC(C)c1nnc2ccc(-c3ocnc3-c3cc(F)ccc3F)cn12,AC50,[1],0.882 µM (active)
same,AC50,[2],1.27 µM (active)
same,AC50,[3],12.8 µM (active)
same,outcome,[4],inactive
O=C(O)c1ccc2c(c1)nc(C(=O)NC1CCN(C3CC3)CC1)n2Cc1cc(-c2ccc(Cl)s2)on1,outcome,[1],inactive
same,outcome,[2],inactive
same,outcome,[3],inactive
same,outcome,[4],inactive
Cn1c(=O)c2[nH]cnc2n(C)c1=O,outcome,[1],inactive
same,outcome,[2],inactive
same,outcome,[3],inactive
same,outcome,[4],inactive
CCOc1ccc2[nH]cc(C(=O)NCc3ccccc3)c(=O)c2n1,outcome,[1],inactive
same,outcome,[2],inactive
same,outcome,[3],inactive
same,outcome,[4],inactive
CCc1ccc(O)c(C(C)(C)C)c1,AC50,[1],34.7 µM (active)
same,outcome,[2],inactive
same,AC50,[3],33 µM (active)
same,AC50,[4],35.8 µM (active)
C=CN1CCCC1=O,outcome,[1],inactive
same,outcome,[2],inactive
same,outcome,[3],inactive
same,outcome,[4],inactive
O=C(NO)C1(NS(=O)(=O)c2ccc(Oc3ccc(F)cc3)cc2)CCOCC1,outcome,[1],inactive
same,outcome,[2],inactive
same,outcome,[3],inactive
same,outcome,[4],inactive
O=c1[nH]cnc2c1ncn2[C@H]1CC[C@@H](CO)O1,outcome,[1],inactive
same,outcome,[2],inactive
same,outcome,[3],inactive
same,outcome,[4],inactive
Cc1ccc(S(=O)(=O)NC(=O)NN2CCCCCC2)cc1,outcome,[1],inactive
same,outcome,[2],inactive
same,outcome,[3],inactive
same,outcome,[4],inactive
O=S(=O)(O)CCC(F)(F)C(F)(F)C(F)(F)C(F)(F)C(F)(F)C(F)(F)F,outcome,[1],inactive
same,outcome,[2],inactive
same,outcome,[3],inactive
same,outcome,[4],inactive
NCC(F)(F)C(F)(F)C(F)(F)C(F)(F)F,outcome,[1],inactive
same,outcome,[2],inactive
same,outcome,[3],inactive
same,outcome,[4],inactive
CC(C)C(=O)Nc1ccc([N+](=O)[O-])c(C(F)(F)F)c1,outcome,[1],inactive
same,outcome,[2],inactive
same,outcome,[3],inactive
same,outcome,[4],inactive
same,AC50,[5],5.33 µM (active)
c1ccc(C(O[C@@H]2CCCN(CCc3ccc4c(c3)OCO4)C2)c2ccccc2)cc1,AC50,[1],28.4 µM (active)
same,AC50,[2],14.1 µM (active)
same,AC50,[3],16.3 µM (active)
same,AC50,[4],24.3 µM (active)
same,outcome,[6],inactive
same,AC50,[7],4.89 µM (active)
same,AC50,[8],4.4 µM (active)
same,AC50,[5],5.35 µM (active)
same,AC50,[9],1.59 µM (active)
